# Rpn11 inh: inhibitors of human proteasome Rpn11; 360,000 tested, 0.59% active; AID 588493; human 26S proteasome, Ub4-pepOG fluorescence polarization; 20S core pre-blocked with epoxomicin; inhibition, % at 20 µM; O00487;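 active = inhibition at 20 µM, scaled to each plate's controls, above about 33%, limit read from the data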
# NRP1-CendR mod: modulators of CendR peptide binding to human neuropilin-1; O14786; FAM-RPARPAR peptide binding to NRP-1, fluorescence polarization; inhibition, % at 25 µM; 360,000 tested, 0.85% active; AID 602438;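 active = inhibition or corrected inhibition above about 18%, plus a signal ratio from 0.5 to 1.5, limit read from the data, passing the limit was not always enough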
# TPT1 inh: inhibitors of Candida albicans tRNA 2'-phosphotransferase TPT1; AID 1962; recombinant caTPT1, FP RNA substrate dephosphorylation; 300,000 tested, 0.81% active; inhibition, % at 5 µM;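 active = inhibition above the mean of all tested compounds plus 3 SD, set per screening campaign, cut at about 24% in these data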;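 note: plate controls were DMSO alone for no effect and ferristatin control at 100 nM for full effect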
# HNF4A DNA FP: change in binding of human HNF4 alpha to DNA. HNF4a-FITC DNA binding, fluorescence polarization, 1 h. activity change, % at 10 µM. 360,000 tested, 0.3% active; in the data active = activity change above about 30%, passing the limit was not always enough
# Target sequence (P41235 whole entry, looked up): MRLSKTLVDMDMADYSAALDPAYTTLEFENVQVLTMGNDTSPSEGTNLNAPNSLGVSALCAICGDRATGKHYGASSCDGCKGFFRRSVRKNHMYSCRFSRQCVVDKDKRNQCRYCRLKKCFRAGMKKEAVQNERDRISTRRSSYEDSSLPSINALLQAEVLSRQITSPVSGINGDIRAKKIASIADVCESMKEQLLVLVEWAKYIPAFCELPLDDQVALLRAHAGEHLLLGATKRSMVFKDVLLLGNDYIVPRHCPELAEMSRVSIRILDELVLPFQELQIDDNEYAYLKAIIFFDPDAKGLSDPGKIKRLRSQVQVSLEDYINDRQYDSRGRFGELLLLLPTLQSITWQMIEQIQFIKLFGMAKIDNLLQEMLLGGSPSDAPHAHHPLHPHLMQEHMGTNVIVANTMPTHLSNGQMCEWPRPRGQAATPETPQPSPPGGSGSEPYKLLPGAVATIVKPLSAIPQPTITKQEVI
# CTSL1 counter: cathepsin L1 inhibition, PFM18AAP counter-screen; 300,000 tested, 0.49% active; recombinant F. hepatica cathepsin L1, Z-Leu-Arg-MCA fluorescence; AID 1906; inhibition, % at 5.96 µM;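 active = inhibition above the mean of all tested compounds plus 3 SD, set per screening campaign, cut at about 17% in these data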;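 note: 0% = plate median of test compound wells and 100% = 1 µM Z-Phe-Ala-diazomethylketone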
# PHOSPHO1 inh: blocks human PHOSPHO1 phosphatase activity; Q8TCT1; 290,000 tested, 1.1% active; inhibition, % at 13.3 µM; recombinant PHOSPHO1, absorbance phosphatase assay; AID 1565; in the data active = inhibition above about 60%
# An asterisk follows results filed as active; . = no result given. In the library only some 3.3% were active in any assay of this set; here they are far more common.
SMILES,Rpn11 inh,NRP1-CendR mod,TPT1 inh,HNF4A DNA FP,CTSL1 counter,PHOSPHO1 inh
Nc1cccc(Oc2cnccn2)c1,-8,5,-1,1,-4,23
CC(=O)c1cccc(S(=O)(=O)N2CCC(C(=O)O)(c3ccccc3)CC2)c1,3,24*,-3,-4,-2,32
Cc1ccc(N2C(=O)N(CC(=O)Nc3ccc(C)cc3[N+](=O)[O-])C(=O)C2C)cc1 (centres undefined),0,2,0,-1,7,.
Cc1ccc2cccnc2c1NC(=S)NC(=O)c1ccccc1,9,-5,4,3,-1,69*
Cn1c2ccccc2c2c(C(=O)N3CCN(c4ccccn4)CC3)cn(C3CCCC3)c(=O)c21,3,38*,-5,7,1,7
N#Cc1cc(Oc2ccccc2)c(-n2nnc3ccccc32)cc1C#N,-6,5,1,4,1,2
S=c1[nH]nc(COc2ccc(Cl)cc2Cl)n1-c1ccccc1,-8,-6,-1,2,5,-37
S=c1[nH]nc(-c2ccncc2)n1/N=C/c1cn(-c2ccccc2)nc1-c1ccccc1,-6,-17,-5,1,9,90*
CCNC1=C(Cl)C(=O)c2ccccc2C1=O,0,4,-3,0,8,2
COc1cc(C(=O)NC(C)Cc2ccccn2)ccc1OC1CCN(C(C)=O)CC1 (centres undefined),0,20*,.,3,.,26
COc1ccc(-c2cn3c(C)c(C(=O)Nc4cccc(C)n4)sc3n2)cc1,26,-29,7,11,0,-2
N#Cc1ccc(NC(=O)CSc2nc3[nH]c(=O)cc(O)c3s2)cc1,8,-7,.,0,.,.
S=C(Nc1cccc2ccccc12)NN1CCCCCC1,1,1,.,-2,.,.
COc1ccc(CCNC(=O)c2cnc3n(c2=O)CCS3)cc1OC,-1,-2,1,5,41*,6
COc1ccc(C(=O)NC(=S)N2CCC(C)CC2)cc1,0,-3,3,2,8,69*
COC(=O)c1ccn(CSc2cc(Cl)ccc2Cl)n1,-7,0,.,-2,.,.
O=C(Nc1cccc(S(=O)(=O)N2CCCCC2)c1)c1ccc([N+](=O)[O-])o1,3,36*,-1,-1,1,2
CCOc1ccc2nc(SCC(=O)NC(=O)NCc3ccco3)sc2c1,7,2,-2,6,-1,46
COc1ccc(C(CNC(=O)c2ccc(NS(=O)(=O)c3ccc(F)c(C)c3)cc2)N2CCOCC2)cc1 (centres undefined),-4,-6,0,2,5,.
FC(F)(F)C1CC(c2cccs2)Nc2ncnn21 (centres undefined),-4,30*,3,2,1,-28
C=CCNC(=S)NNC(=O)c1cccn(Cc2cccc(Cl)c2)c1=O,1,4,0,1,5,79*
CCCCCCSc1ccc(-c2nc3ccc(C)cn3c2NCCCC)cc1OC,.,-25,.,1,.,.
Nc1nc(NCC2CCCO2)nc(Nc2ccc(Cl)cc2)c1[N+](=O)[O-] (centres undefined),5,13,-2,-3,-1,37
CNC(=S)NN(c1ccccc1)c1ccccc1,1,44*,-1,3,-2,28
O=C(Nc1cccc(F)c1)c1ccc(-c2cccnc2)c2ccoc12,5,2,.,0,.,.
SMILES,Rpn11 inh,NRP1-CendR mod,TPT1 inh,HNF4A DNA FP,CTSL1 counter,PHOSPHO1 inh
O=C(c1ccc(F)c(S(=O)(=O)N2CCOCC2)c1)N1CCN(c2ccc(F)cc2)CC1,8,9,.,5,.,.
COc1ccc(C(=O)NC(=S)NCc2ccccc2)cc1,1,-15,-1,1,2,62*
CC(Oc1ccccc1)c1ccnc2nc(N3CCOCC3)nn12 (centres undefined),-1,13,-3,1,-4,60*
COc1ccc(-c2cc(N)n(S(=O)(=O)c3c(F)c(F)c(F)c(F)c3F)n2)cc1OC,7,26*,2,-3,2,21
O=C(O)c1cc(-c2ccc3c(c2)OCCO3)n[nH]1,0,7,1,-1,1,60*
COc1ccc(S(=O)(=O)N(CC(=O)NC2CC2)Cc2ccccc2)cc1,-3,9,-1,6,1,18
O=C(Nc1ccccc1Cl)NC1(C(=O)NCc2cccnc2)CCCCC1,-6,25*,-2,4,12,18
CC1(C(=O)NCCN2CCOCC2)C=CCN1C(=O)c1ccccc1 (centres undefined),-5,10,2,-2,-3,1
COc1cc2c(C#CCCCO)c(-c3ccc(C#N)cc3)oc(=O)c2cc1OC,-2,-1,.,-5,.,.
CC(C)CC(NC(=O)C(NC(=O)OC(C)(C)C)C(C)C)C(=O)N1CCCC1C(N)=O (centres undefined),-6,16,-2,-2,18*,-36
Cc1nn(CC(=O)Nc2cccc(Cl)c2)c(=O)c2cc(-c3ccccc3)nn12,-4,-3,-2,0,0,65*
O=C(O)c1cc(O)ccc1NC(=O)C(c1ccccc1)c1ccccc1,-2,-11,-1,-13,-4,29
COc1ccccc1/C=C/C(=O)N1CCc2cc(OC)c(OC)cc2C1C (centres undefined),-1,-12,-2,2,-3,29
CCOC(=O)CN(C(=O)CSc1nnc(-c2ccc(OC)c(OC)c2)o1)c1ccccc1,1,31*,-1,2,1,0
CS(=O)(=O)Nc1ccc(C(=O)Nc2ccccc2-c2ccccc2)cc1,-5,27*,-4,0,-2,36
COc1ccc(CC(=O)NCC2(N3CCCCC3)CCCCC2)cc1,-4,5,0,0,29*,-17
COc1ccccc1N1C(=O)C(Cl)=C(Nc2ccccc2O)C1=O,.,-68,.,10,.,-18
Nc1ccc(Oc2cccc(Oc3ccc(N)cc3)c2)cc1,4,3,-1,-25,2,-8
CCN1C(=O)/C(=C2\SC(=S)N(CCCOC)C2=O)c2ccccc21,-3,12,1,-3,-2,14
C[C@@H](C(=O)Nc1nc(-c2ccccn2)cs1)N1C(=O)C2CCCCC2C1=O (some centres undefined),-5,-9,1,-5,4,70*
CCOC(=O)CN1NC2(CCCC(C)C2)NC1=S (centres undefined),-1,11,4,-5,1,91*
